According to PubChem BioAssay AID1159580 (chemical genetic matrix, 2015):
Hit rate of the full screen: of about 5,500 compounds, about 2,000 (36%) were called active. Another 18% or so got no clear call; they are omitted. The list shows a part of the results. Unmarked numbers belong to inactive results. No stated cut-off is given here; in the data, active means normalized growth mostly below about 0.91 (no sharp cut-off); inconclusive means no clear call, values can overlap the other calls; inactive means mostly above about 0.92.

Assay: chemical genetic growth profiling, strain panel (AID 1159580);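 further: tested at 20 µM; growth read once vehicle control cultures reached saturation at 30 °C; 1 = growth at the plate median or of vehicle wells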
Settings: S. cerevisiae deletion strains, growth OD
[1] = locus YAR019C, strain CDC15, stronger effect = lower value
[2] = locus YBL105C, strain PKC1, stronger effect = lower value
[3] = locus YBR135W, strain CKS1, stronger effect = lower value
[4] = locus YBR136W, strain MEC1, stronger effect = lower value
[5] = locus YBR160W, strain CDC28, stronger effect = lower value
[6] = locus YDL017W, strain CDC7, stronger effect = lower value
[7] = locus YDL028C, strain MPS1, stronger effect = lower value
[8] = locus YDL101C, strain DUN1, stronger effect = lower value
[9] = locus YDL108W, strain KIN28, stronger effect = lower value
[10] = locus YDL132W, strain cdc53, stronger effect = lower value
[11] = locus YDL214C, strain PRR2, stronger effect = lower value
[12] = locus YDR052C, strain DBF4, stronger effect = lower value
[13] = locus YDR054C, strain cdc34, stronger effect = lower value
[14] = locus YDR226W, strain ADK1, stronger effect = lower value
[15] = locus YDR477W, strain SNF1, stronger effect = lower value
[16] = locus YER123W, strain YCK3, stronger effect = lower value
[17] = locus YER133W, strain GLC7, stronger effect = lower value
[18] = locus YFL009W, strain cdc4, stronger effect = lower value
[19] = locus YFL029C, strain CAK1, stronger effect = lower value
[20] = locus YFR003C, strain YPI1, stronger effect = lower value
[21] = locus YFR019W, strain FAB1, stronger effect = lower value
[22] = locus YFR028C, strain CDC14, stronger effect = lower value
[23] = locus YGR040W, strain KSS1, stronger effect = lower value
[24] = locus YGR052W, strain FMP48, stronger effect = lower value
[25] = locus YGR092W, strain DBF2, stronger effect = lower value
[26] = locus YHR030C, strain SLT2, stronger effect = lower value
[27] = locus YHR079C, strain IRE1, stronger effect = lower value
[28] = locus YHR082C, strain KSP1, stronger effect = lower value
[29] = locus YHR205W, strain SCH9, stronger effect = lower value
[30] = locus YIL147C, strain SLN1, stronger effect = lower value
[31] = locus YJL095W, strain BCK1, stronger effect = lower value
[32] = locus YJL128C, strain PBS2, stronger effect = lower value
[33] = locus YJL157C, strain FAR1, stronger effect = lower value
[34] = locus YJR016C, strain ILV3, stronger effect = lower value
[35] = locus YJR066W, strain TOR1 (second series), stronger effect = lower value
[36] = locus YJR066W, strain TOR1, stronger effect = lower value
[37] = locus YKL048C, strain ELM1, stronger effect = lower value
[38] = locus YKL067W, strain YNK1, stronger effect = lower value
[39] = locus YKL101W, strain HSL1, stronger effect = lower value
[40] = locus YKL193C, strain SDS22, stronger effect = lower value
[41] = locus YKL203C, strain TOR2, stronger effect = lower value
[42] = locus YLR113W, strain HOG1, stronger effect = lower value
[43] = locus YLR133W, strain CKI1, stronger effect = lower value
[44] = locus YLR403W, strain SFP1, stronger effect = lower value
[45] = locus YML070W, strain DAK1, stronger effect = lower value
[46] = locus YMR001C, strain CDC5, stronger effect = lower value
[47] = locus YMR205C, strain PFK2 (second series), stronger effect = lower value
[48] = locus YMR277W, strain FCP1, stronger effect = lower value
[49] = locus YNL006W, strain LST8, stronger effect = lower value
[50] = locus YNL020C, strain ARK1, stronger effect = lower value
[51] = locus YNL161W, strain CBK1, stronger effect = lower value
[52] = locus YNL183C, strain NPR1, stronger effect = lower value
[53] = locus YNL207W, strain RIO2, stronger effect = lower value
[54] = locus YNL222W, strain SSU72, stronger effect = lower value
[55] = locus YNL307C, strain MCK1 (second series), stronger effect = lower value
[56] = locus YOL078W, strain AVO1, stronger effect = lower value
[57] = locus YOL136C, strain PFK27, stronger effect = lower value
[58] = locus YOR061W, strain CKA2, stronger effect = lower value
[59] = locus YOR119C, strain RIO1, stronger effect = lower value
[60] = locus YOR231W, strain MKK1, stronger effect = lower value
[61] = locus YOR329C, strain SCD5, stronger effect = lower value
[62] = locus YPL031C, strain PHO85, stronger effect = lower value
[63] = locus YPL153C, strain RAD53, stronger effect = lower value
[64] = locus YPL204W, strain HRR25, stronger effect = lower value
[65] = locus YPL209C, strain IPL1, stronger effect = lower value
[66] = locus YPL256C, strain CLN2, stronger effect = lower value
[67] = locus YPR025C, strain CCL1, stronger effect = lower value
[68] = locus YPR106W, strain ISR1, stronger effect = lower value
[69] = locus YPR111W, strain DBF20, stronger effect = lower value
[70] = strain NNK1, stronger effect = lower value
[71] = strain TSCII, stronger effect = lower value

**Q.** Which results are given for `CCOC(=O)C1=C(N)OC2=C(C(=O)CC(C)(C)C2)C1c1ccc(Cl)cc1Cl` (configuration not stated)?
**A.** normalized growth [1]: 0.984; normalized growth [2]: 0.982; normalized growth [3]: 0.978; normalized growth [4]: 0.981; normalized growth [5]: 0.964; normalized growth [6]: 0.978; normalized growth [7]: 0.98; normalized growth [8]: 0.966; normalized growth [9]: 0.978; normalized growth [10]: 0.975; normalized growth [11]: 0.968; normalized growth [12]: 0.979; normalized growth [13]: 0.965; normalized growth [14]: 0.978; normalized growth [15]: 0.95; normalized growth [16]: 0.927; normalized growth [17]: 0.959; normalized growth [18]: 0.974; normalized growth [19]: 0.981; normalized growth [20]: 0.982; normalized growth [21]: 0.956; normalized growth [22]: 0.976; normalized growth [23]: 0.954; normalized growth [24]: 1.08; normalized growth [25]: 0.973; normalized growth [26]: 0.804 (active); normalized growth [27]: 0.943; normalized growth [28]: 1.01; normalized growth [29]: 0.953; normalized growth [30]: 0.984; normalized growth [31]: 0.904; normalized growth [32]: 0.975; normalized growth [33]: 0.976; normalized growth [34]: 0.99; normalized growth [35]: 0.95; normalized growth [36]: 0.947; normalized growth [37]: 0.948; normalized growth [38]: 0.959; normalized growth [39]: 0.963; normalized growth [40]: 0.973; normalized growth [41]: 1; normalized growth [42]: 0.934; normalized growth [43]: 0.961; normalized growth [44]: 0.964; normalized growth [45]: 0.944; normalized growth [46]: 0.984; normalized growth [47]: 0.976; normalized growth [48]: 0.98; normalized growth [49]: 0.987; normalized growth [50]: 0.95; normalized growth [51]: 0.983; normalized growth [52]: 0.934; normalized growth [53]: 0.989; normalized growth [54]: 0.977; normalized growth [55]: 0.947; normalized growth [56]: 0.979; normalized growth [57]: 0.952; normalized growth [58]: 0.958; normalized growth [59]: 1.06; normalized growth [60]: 0.953; normalized growth [61]: 0.976; normalized growth [62]: 0.948; normalized growth [63]: 0.952; normalized growth [64]: 0.933; normalized growth [65]: 0.966; normalized growth [66]: 0.876; normalized growth [67]: 0.979; normalized growth [68]: 0.979; normalized growth [69]: 0.964; normalized growth [70]: 0.973; normalized growth [71]: 0.982

**Q.** What does the source list for `COC(=O)C1=C(C)NC(C)=C(C(=O)OC)C1c1ccc(Cl)cc1Cl`?
**A.** normalized growth [1]: 0.973; normalized growth [2]: 0.976; normalized growth [3]: 0.971; normalized growth [4]: 0.976; normalized growth [5]: 0.981; normalized growth [6]: 0.979; normalized growth [7]: 0.977; normalized growth [8]: 0.973; normalized growth [9]: 0.967; normalized growth [10]: 0.967; normalized growth [11]: 0.917; normalized growth [12]: 0.986; normalized growth [13]: 0.967; normalized growth [14]: 0.972; normalized growth [15]: 0.909; normalized growth [16]: 0.887; normalized growth [17]: 0.889; normalized growth [18]: 0.968; normalized growth [19]: 0.969; normalized growth [20]: 0.98; normalized growth [21]: 0.949; normalized growth [22]: 0.974; normalized growth [23]: 0.914; normalized growth [24]: 0.989; normalized growth [25]: 0.88; normalized growth [26]: 0.99; normalized growth [27]: 0.963; normalized growth [28]: 0.97; normalized growth [29]: 0.943; normalized growth [30]: 0.961; normalized growth [31]: 0.961; normalized growth [32]: 0.98; normalized growth [33]: 0.928; normalized growth [34]: 0.972; normalized growth [35]: 0.908; normalized growth [36]: 0.999; normalized growth [37]: 0.949; normalized growth [38]: 0.947; normalized growth [39]: 0.936; normalized growth [40]: 0.978; normalized growth [41]: 0.975; normalized growth [42]: 0.912; normalized growth [43]: 0.956; normalized growth [44]: 0.88; normalized growth [45]: 0.911; normalized growth [46]: 0.972; normalized growth [47]: 0.956; normalized growth [48]: 0.978; normalized growth [49]: 0.973; normalized growth [50]: 0.94; normalized growth [51]: 0.987; normalized growth [52]: 0.985; normalized growth [53]: 0.973; normalized growth [54]: 0.973; normalized growth [55]: 0.947; normalized growth [56]: 0.991; normalized growth [57]: 0.918; normalized growth [58]: 0.93; normalized growth [59]: 0.945; normalized growth [60]: 0.933; normalized growth [61]: 0.984; normalized growth [62]: 0.884; normalized growth [63]: 0.866; normalized growth [64]: 0.898; normalized growth [65]: 0.985; normalized growth [66]: 0.971; normalized growth [67]: 0.979; normalized growth [68]: 0.975; normalized growth [69]: 0.975; normalized growth [70]: 0.977; normalized growth [71]: 0.968
